In PubChem BioAssay (NCI) one finds growth data, which are given here for 38 molecules.

Structures are written as SMILES. Compounds without any hit were thinned out: in the full panel of roughly 83,000, 20% have a hit.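 Cells were grown in 96-well plates and exposed to the test compound at a single concentration for 48 hours; results are reported as percent growth, with values below 10 considered active.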 A number with no mark means an inactive call. Activity calls are given as the source filed them.

The first assay has as its system OVCAR-5 ovarian. As to the kind of experiment: NCI-60 one-dose screen, 48 h (100 = growth as untreated, 0 = no growth, -100 = all killed). Particulars: 10 µM unless noted.
Consider `COc1ccc(-c2c(-c3ccc(OC)c(O)c3)cnc3ncnn23)cc1`, for which the growth was 103%.
With `O=C(Nc1ccc(F)cc1F)c1cc(Br)ccc1O`, the growth was -7.85% (active).
The same measure, in the same setting: with `COc1ccc(-c2cc(=O)c3c(OC)c4ccoc4c(/C=C/C=O)c3o2)cc1` the figure was 77.1%.
Still for that read-out and setting: with `Cc1nc(Nc2cn[nH]c2C(=O)Nc2ccc(CN3CCN(C)CC3)cc2)c2ccsc2n1` the figure was 136%.
Still for that read-out and setting: with `O=[N+]([O-])c1cc2c(ccc3occc32)o1` the figure was 72.7%.
On to `CN1CCN(c2nc(Nc3ccc(O)cc3)nc3ccccc23)CC1`, for which the growth was 82.5%.
Same read-out and setting: with `Nc1ncnc(N)c1NC(=O)c1ccc(OCc2ccccc2)cc1` the figure was 106%.
The same measure, in the same setting: with `CSc1nc2c(c(=O)[nH]1)N=C1c3ccccc3C(=O)C1C(c1ccc(F)cc1)N2` (stereo unspecified) the figure was 93.6%.
On the same count and under the same terms, with `COc1ccc(-c2nc(-c3ccccn3)c(-c3ccccn3)n2CC(C)C)cc1OC1CCCC1` the figure was 33.8%; with `O=C1NC(=S)NC(=O)C1=Cc1cn(Cc2cn(Cc3cccc4ccccc34)nn2)c2ccccc12`, 89.6%; with `O=C(Nc1ccc(Br)cc1F)c1cc(Cl)ccc1O`, -9.6% (active).
For the molecule `CN1C(=O)N(C)C2Nn3c(s/c(=C4\C(=O)N(CCc5ccccc5)c5ccccc54)c3=O)=NC21` (stereo unspecified), the growth is 75.2%.
Take `CC(=O)c1ccc(Cc2ccc(C(C)=O)s2)s1`: the growth is 100%.
Still for that read-out and setting: with `O=c1oc2ccc(F)cc2c(=O)n1-c1ccc(F)cc1F` the figure was 64.8%; with `O=C(Nc1ccc(-c2nc3cc4ccccc4cc3[nH]2)cc1)c1cccc(Br)c1`, 73.7%; with `CCOc1c(Br)cc(C2C(C(=O)OC)=CN(C)C=C2C(=O)OC)cc1OC`, 83.9%.
Same read-out and setting: with `COc1ccc(Cn2c(Br)c3c(c2-c2cc(OC)c(OC)c(OC)c2)CCc2sc(NC(=O)c4ccc(OC)cc4)nc2-3)cc1` the figure was 102%.
On the same count and under the same terms, with `O=C1c2cc(Br)ccc2Oc2cc([N+](=O)[O-])ccc2N1c1ccc(I)cc1F` the figure was 97.7%; with `COc1ccc(Nc2nc(N/N=C/c3ccc(O)cc3)nc(Nc3ccc([N+](=O)[O-])cc3)n2)cc1`, 109%; with `Nc1ccn(C2O[C@H](CO)[C@@H](O)[C@H]2O)c(=O)n1` (stereo partly specified), 104%.
Regarding `CCN1C(=O)N(CC)C2C1NN=c1s/c(=C3\C(=O)N(C(C)C)c4ccccc43)c(=O)n12` (stereo unspecified), the growth is 54.2%.
`CC1(C)CC2(C)OC2C2(C1)N=NC(=Nc1ccccc1)O2` (stereo unspecified): the growth is 94.3%.
Same read-out and setting: with `COc1cc(C(C)n2cc(-c3ccccc3)nn2)ccc1OC1CCCC1` (stereo unspecified) the figure was 93.1%.
On the same count and under the same terms, with `COC(=O)C1=C(C)NC(C)=C(C(=O)OC)C(N2C(=O)CCC2=O)C1` (stereo unspecified) the figure was 114%; with `O=c1oc2ccc(Cl)cc2c(=O)n1-c1ccc(Cl)cc1F`, 24.6%.
On the same count and under the same terms, with `COc1ccc2sc(N(Cc3cccnc3)C(=O)c3ccc(C#N)cc3)nc2c1` the figure was 96.7%; with `O=C(O)CCCN1C(=O)C2C3CCC(C3)C2C1=O` (stereo unspecified), 104%.
Consider `CN1C(=O)N(C)C2(c3ccccc3)OC(=S)NC12c1ccccc1` (stereo unspecified), for which the growth is 99.6%.
The same measure, in the same setting: with `Nc1nonc1-n1nncc1-c1cccnc1` the figure was 110%; with `COc1cc(C(C)n2cc(-c3ccccc3)nn2)ccc1OC1CCCCC1` (stereo unspecified), 92.6%; with `Nc1ccc(-c2nn3c(CCC(=O)c4nc5ncccc5[nH]4)nnc3s2)c(O)c1`, 95%.
For `O=NN(C(=O)NC1CCC(C(=O)O)CC1)C1CCC(C(=O)O)CC1` (stereo unspecified), the growth was 97.4%.
Consider `COc1ccc(OC)c(/C=C/C(=O)c2c(C)nc3ccccc3c2/C=C/c2ccccc2)c1`, for which the growth is 80%.
Same read-out and setting: with `Cc1nc(Nc2ccccn2)sc1C(=O)/C=C/c1ccc(Cl)cc1` the figure was 38.7%; with `O=C(Nc1ccc(-c2nc3ccc(NC(=O)c4ccc(Cl)cc4)cc3[nH]2)cc1)c1ccc(Cl)cc1`, 39.3%; with `O=C(COc1cc(O)c2c(=O)cc(-c3ccccc3)oc2c1)Nc1ccccc1C(F)(F)F`, 62.9%.
In the case of `COc1ccc(CCN2C(=O)CCSC2=S)cc1OC`, the growth was 96.8%.
On the same count and under the same terms, with `COc1ccc(Cn2c(Br)c3c(c2Br)-c2nc(N)sc2CC3)cc1` the figure was 91.4%.

Another assay has as its system OVCAR-4 ovarian. Described as above. Particulars: 10 µM unless noted.
Take `COc1ccc(-c2c(-c3ccc(OC)c(O)c3)cnc3ncnn23)cc1`: the growth was 104%.
On to `O=C(Nc1ccc(F)cc1F)c1cc(Br)ccc1O`, for which the growth is -0.761% (active).
On the same count and under the same terms, with `COc1ccc(-c2cc(=O)c3c(OC)c4ccoc4c(/C=C/C=O)c3o2)cc1` the figure was 37.2%; with `Cc1nc(Nc2cn[nH]c2C(=O)Nc2ccc(CN3CCN(C)CC3)cc2)c2ccsc2n1`, 82.5%.
The same measure, in the same setting: with `O=[N+]([O-])c1cc2c(ccc3occc32)o1` the figure was 66.6%.
Turning to `CN1CCN(c2nc(Nc3ccc(O)cc3)nc3ccccc23)CC1`, the growth is 82.9%.
On the same count and under the same terms, with `Nc1ncnc(N)c1NC(=O)c1ccc(OCc2ccccc2)cc1` the figure was 107%; with `CSc1nc2c(c(=O)[nH]1)N=C1c3ccccc3C(=O)C1C(c1ccc(F)cc1)N2` (stereo unspecified), 41.2%; with `COc1ccc(-c2nc(-c3ccccn3)c(-c3ccccn3)n2CC(C)C)cc1OC1CCCC1`, 13.5%.
On the same count and under the same terms, with `O=C1NC(=S)NC(=O)C1=Cc1cn(Cc2cn(Cc3cccc4ccccc34)nn2)c2ccccc12` the figure was 92.2%.
The same measure, in the same setting: with `O=C(Nc1ccc(Br)cc1F)c1cc(Cl)ccc1O` the figure was 10.2%.
Take `CN1C(=O)N(C)C2Nn3c(s/c(=C4\C(=O)N(CCc5ccccc5)c5ccccc54)c3=O)=NC21` (stereo unspecified): the growth is 79.3%.
Still for that read-out and setting: with `CC(=O)c1ccc(Cc2ccc(C(C)=O)s2)s1` the figure was 96.5%; with `O=c1oc2ccc(F)cc2c(=O)n1-c1ccc(F)cc1F`, 11.9%.
As for `O=C(Nc1ccc(-c2nc3cc4ccccc4cc3[nH]2)cc1)c1cccc(Br)c1`, the growth was 63.7%.
On the same count and under the same terms, with `CCOc1c(Br)cc(C2C(C(=O)OC)=CN(C)C=C2C(=O)OC)cc1OC` the figure was 72.9%.
For the molecule `COc1ccc(Cn2c(Br)c3c(c2-c2cc(OC)c(OC)c(OC)c2)CCc2sc(NC(=O)c4ccc(OC)cc4)nc2-3)cc1`, the growth was 93.3%.
Same read-out and setting: with `O=C1c2cc(Br)ccc2Oc2cc([N+](=O)[O-])ccc2N1c1ccc(I)cc1F` the figure was 94.5%.
Same read-out and setting: with `COc1ccc(Nc2nc(N/N=C/c3ccc(O)cc3)nc(Nc3ccc([N+](=O)[O-])cc3)n2)cc1` the figure was 111%; with `Nc1ccn(C2O[C@H](CO)[C@@H](O)[C@H]2O)c(=O)n1` (stereo partly specified), 72.3%.
On the same count and under the same terms, with `CCN1C(=O)N(CC)C2C1NN=c1s/c(=C3\C(=O)N(C(C)C)c4ccccc43)c(=O)n12` (stereo unspecified) the figure was 58.1%.
In the case of `CC1(C)CC2(C)OC2C2(C1)N=NC(=Nc1ccccc1)O2` (stereo unspecified), the growth is 60.9%.
`COc1cc(C(C)n2cc(-c3ccccc3)nn2)ccc1OC1CCCC1` (stereo unspecified): the growth is 54.9%.
On the same count and under the same terms, with `COC(=O)C1=C(C)NC(C)=C(C(=O)OC)C(N2C(=O)CCC2=O)C1` (stereo unspecified) the figure was 79.4%.
On the same count and under the same terms, with `O=c1oc2ccc(Cl)cc2c(=O)n1-c1ccc(Cl)cc1F` the figure was 11%; with `COc1ccc2sc(N(Cc3cccnc3)C(=O)c3ccc(C#N)cc3)nc2c1`, 105%; with `O=C(O)CCCN1C(=O)C2C3CCC(C3)C2C1=O` (stereo unspecified), 109%.
On the same count and under the same terms, with `CN1C(=O)N(C)C2(c3ccccc3)OC(=S)NC12c1ccccc1` (stereo unspecified) the figure was 96.1%; with `Nc1nonc1-n1nncc1-c1cccnc1`, 98.8%.
On to `COc1cc(C(C)n2cc(-c3ccccc3)nn2)ccc1OC1CCCCC1` (stereo unspecified), for which the growth was 55.2%.
The same measure, in the same setting: with `Nc1ccc(-c2nn3c(CCC(=O)c4nc5ncccc5[nH]4)nnc3s2)c(O)c1` the figure was 98%; with `O=NN(C(=O)NC1CCC(C(=O)O)CC1)C1CCC(C(=O)O)CC1` (stereo unspecified), 95.8%; with `COc1ccc(OC)c(/C=C/C(=O)c2c(C)nc3ccccc3c2/C=C/c2ccccc2)c1`, 59.3%.
For `Cc1nc(Nc2ccccn2)sc1C(=O)/C=C/c1ccc(Cl)cc1`, the growth is 54%.
The same measure, in the same setting: with `O=C(Nc1ccc(-c2nc3ccc(NC(=O)c4ccc(Cl)cc4)cc3[nH]2)cc1)c1ccc(Cl)cc1` the figure was -2.34% (active); with `O=C(COc1cc(O)c2c(=O)cc(-c3ccccc3)oc2c1)Nc1ccccc1C(F)(F)F`, -50.1% (active).
Still for that read-out and setting: with `COc1ccc(CCN2C(=O)CCSC2=S)cc1OC` the figure was 90.5%; with `COc1ccc(Cn2c(Br)c3c(c2Br)-c2nc(N)sc2CC3)cc1`, 47.8%.
